Out of some 21,000 compounds screened, fewer than 10 showed an effect of 50% or more. These entries were drawn from the full list. Potency and affinity values are given separately.
Each compound was assayed on Acinetobacter baumannii. Details: Concentration 20 uM; ASSAY_TEST Inhibition of Bacterial Growth; detection method Absorption (OD600); MEDIA CAMHB; plate type 384well; NBS; CORNING #3640; time 18 hr.
In the case of O=C(CN1CCOCC1)Nc1ccc2ncnc(Nc3ccc(OCc4cccc(F)c4)c(Cl)c3)c2c1, the Inhibition is reported as 8.91%. Work on Cl.O=C(Nc1ccc(N2CCNCC2)nc1)c1oc(-c2ccccc2)nc1C(F)(F)F yielded an Inhibition of 4.8%.
